The list is a sample of the results.
aSyn UTR act: Activators working through SNCA 5'UTR binding (MLPCN); AID 1814; activity score, % (tested at 7.5 µM), hits read low; 300,000 tested, 7.1% active; alpha-synuclein 5'UTR reporter, activators screen; in the data active = activity score below about -60%
An asterisk follows results filed as active.

SMILES	aSyn UTR act
O=C(NCCc1ccccc1)c1cnc(Cl)c(Cl)c1	-119.2*
N#CCn1cc(/C=N/NC(=O)c2cc3c(ccc4ccccc43)o2)c2ccccc21	-112.4*
Cc1ccc2nc(-c3ccccn3)c(NC3CCCC3)n2c1	-165.4*
Cc1csc2ncc(C(=O)Nc3ccccc3F)c(=O)n12	-205.2*
CC1Sc2n(c3ccccc3[n+]2C)N=C1c1ccccc1 (stereo not drawn)	-63.3*
CC1CCN(Cc2c(C(=O)N/N=C/c3ccccc3O)nnn2-c2nonc2N)CC1	65.5
N#C/C(=C\c1ccc(Cl)cc1)c1nc(-c2ccco2)cs1	-66.0*
Cc1nnc(NC(=O)c2ccc(S(=O)(=O)C(F)F)cc2)s1	-78.4*
CCc1ccc(C(=O)Cn2ncc(Cl)c(Cl)c2=O)cc1	-64.0*
Cc1ccc(N2C(=O)CC(Sc3nc(C)cc(C)n3)C2=O)cc1 (stereo not drawn)	-62.7*
O=S(=O)(c1ccc(Cl)cc1)c1snnc1-c1ccccc1	116.1
c1cnc(SCCOc2ccc3c(c2)CCC3)nc1	-111.4*
O=C1C(Cl)=C(NCC2CCCO2)C(=O)N1CCc1ccccc1 (stereo not drawn)	-182.6*
C=CCN1/C(=C2/SC(=S)N(C)C2=O)Sc2ccccc21	-65.4*
COc1ccc(NC(=O)Nc2ccc(Br)cn2)cc1	-146.1*
COCCN1C(=O)/C(=C/c2ccc(N3CCCC3)cc2)SC1=S	-85.4*
COc1ccc(/C=C2\CCC(C3CCCC3)C2=O)cc1 (stereo not drawn)	-179.1*
O=C(c1ccc2ccccc2c1)N1CCN(Cc2ccccc2)CC1	-85.4*
Cn1cccc1C1C=C(c2ccc(C(C)(C)C)cc2)Nc2ncnn21 (stereo not drawn)	-114.5*
CC(C)C(=O)Nc1cccc(NC(=S)NC(=O)c2ccc3c(c2)OCO3)c1	-158.2*
Cc1ccnc(NC(=O)CCNC(=O)c2ccc(Cl)cc2)c1	-110.3*
CSc1ncc(CN2CCCC(C(=O)c3ccc(C(C)(C)C)cc3)C2)cn1 (stereo not drawn)	-87.7*
CC#CC(=O)N1CCCC(Cc2cccc(OC)c2)(C(=O)OCC)C1 (stereo not drawn)	-105.8*
Cc1csc(NC(=O)c2cc3c(s2)-c2ccccc2OC3)n1	-211.1*
CC(C)OC(=O)Nc1ccc2c(c1)N(C(=O)N1CCN(C)CC1)c1ccccc1CC2	-62.2*
SMILES	aSyn UTR act
COc1ccc2c(=O)c3c(=O)n(-c4ccccc4)c(-c4ccco4)nc3oc2c1	-95.6*
O=C(N/N=C/c1c[nH]c2ccccc12)C1COc2ccccc2O1 (stereo not drawn)	75.6
O=C(N=Nc1c(O)[nH]c2ccccc12)c1cccs1	-74.3*
Cc1ccc(/C=N/NC(=O)c2c(C)nc3ccc(Br)cn23)cc1	80.5
COc1ccccc1NC(=O)C(=O)N/N=C/c1cccs1	-147.2*
CCc1nc(SCc2ccc(Br)cc2)n[nH]1	-88.3*
COc1ccc(Cl)cc1NC(=O)c1cnc2n(c1=O)CCS2	-78.4*
COc1ccc2c(c1)CCC/C2=N\Nc1nc(C(=O)NN)cs1	-92.2*
CN(C)c1ccc(/C=N\NC(=O)c2cccc3cc[nH]c23)cc1	-69.4*
O=C(/C=C\Nc1ccc2c(c1)OCO2)c1ccccn1	117.6
Cc1cccc(N2CCN(C(=S)Nc3ccc4nc(N5CCN(C)CC5)cc(C)c4c3)CC2)c1C	95.2
COc1ccc(C2NN=C(c3ccc(C)cc3)S2)cc1OC (stereo not drawn)	-144.3*
FC(F)(F)c1ccc(-c2nnc(-c3cccnc3)o2)cc1	-88.0*
C(=N\Nc1nc(-c2ccccc2)cs1)/c1cccs1	-233.2*
CCNC(=O)c1sc(-c2ccccc2)nc1C	-66.2*
COc1ccccc1OCc1ccc(C(=O)Nc2ccccc2F)cc1	-74.9*
Cn1c(O)c(N=Nc2ccccc2[N+](=O)[O-])c2ccccc21	-64.7*
COc1cc(C(=O)Nc2cc(-c3nc4cc(C)ccc4o3)ccc2C)cc(OC)c1OC	-129.1*
CC(C)(C)OC(=O)N/N=C/c1c[nH]c2ccccc12	-139.7*
CC1(C)SC(=S)N(NC(=O)Nc2cccc3ccccc23)C1N(O)C(=O)Nc1ccccc1 (stereo not drawn)	-88.3*
CC(=O)c1c(C)[nH]c(C(=O)Nc2nccs2)c1C	-134.8*
CCC1CCCCN1S(=O)(=O)c1ccc(C(=O)Nc2nnc(-c3ccccc3Cl)o2)cc1 (stereo not drawn)	56.3
O=[N+]([O-])c1cccc(CSc2nc3ccccc3[nH]2)c1	-69.7*
CCOc1ccc2[nH]c3c(NCCCOC)ncnc3c2c1	-96.1*
CC1CCc2onc(C(=O)NCc3ccco3)c2C1 (stereo not drawn)	-64.2*
SMILES	aSyn UTR act
COc1cccc(C(=O)Nc2ccc(Cl)c(C(F)(F)F)c2)c1	-108.2*
COc1ccc(Oc2cnc3ccccc3n2)cc1	-64.5*
C=C(C)COc1ccc(-c2[nH]ncc2-c2ccc(Br)cc2)c(O)c1	91.4
Cc1ccc(CNC(=O)Nc2ccc(Cl)cc2)cc1	-98.7*
CC1CCC(NC(=O)c2cc3c(s2)CCCC3)CC1 (stereo not drawn)	-116.1*
O=C(NCCc1ccccc1)c1cccc(Br)c1	-131.4*
O=C(/C=C/c1ccco1)Nc1ccc(N2CCCC2)cc1	-207.0*
Fc1ccc(Cn2cccc2C2=NC(c3ccccc3)CO2)cc1 (stereo not drawn)	-88.2*
O=C(Cn1cnc2ccccc2c1=O)c1ccc(OC(F)F)cc1	-73.0*
NC(N)=N/N=C/c1ccc(OCc2ccc(Cl)cc2)cc1	-66.0*
C(=N\Nc1nc2ccccc2[nH]1)/c1ccccn1	111.7
COc1ccc(-c2csc(NC(=O)COC(=O)C3=COCCO3)n2)cc1	-128.2*
Cc1ccc(NC(=O)C2COc3ccccc3O2)cc1C (stereo not drawn)	-170.8*
N#Cc1c(NC(=O)C2CC2)sc2c1CCCCC2	-119.2*
CCOc1ccc(Nc2nc(N)c3ccccc3n2)cc1	102.3
Cc1nnc(NC(=O)c2ccc3c(c2)OCO3)s1	-150.2*
CC(=O)Nc1ccc(-c2csc(Nc3cc(C)ccn3)n2)cc1	-100.6*
O=C(CCS(=O)(=O)c1ccccc1)N1CCN(c2ccccc2)CC1	-77.7*
c1ccc2c(Oc3ccc4c(c3)OCO4)nncc2c1	-71.1*
CCC(=O)Oc1oc(-c2ccccc2)nc1C=Nc1ccccc1OC	-63.5*
Cc1ccc(-n2nc(C)c3c2OC(N)=C(C#N)C3c2ccc(F)cc2)cc1 (stereo not drawn)	-74.8*
CC(=O)c1ccc(NC(=O)CCc2nnc3ccc(N4CCCC4)nn23)cc1	-95.1*
CC(=O)N1CCC(=NNC(=O)c2cccs2)CC1	-114.8*
CC(=O)Nc1ccc(-c2csc(NCc3ccco3)n2)cc1	-138.0*
O=C(NC(c1ccc(Cl)cc1)c1cc(Cl)c2cccnc2c1O)c1cccnc1 (stereo not drawn)	98.0
SMILES	aSyn UTR act
O=C(Nc1ccccn1)c1cccs1	-113.4*
CCC1CCC(NC(=O)Nc2cccc(OC)c2)CC1 (stereo not drawn)	-192.7*
CCN1CCN(Cc2ccc(NC(=O)Nc3ccccc3OC)cc2)CC1	-140.9*
O=C(Nc1ccc2c(c1)OCCO2)c1cc2sccc2n1Cc1ccccc1	-102.4*
O=C(N/N=C/C(Br)=C/c1ccccc1)c1ccccc1[N+](=O)[O-]	-75.9*
Cc1ccc2cc3cc(C(=O)N4CC(C)CC(C)C4)oc3nc2c1 (stereo not drawn)	-120.2*
CCc1ccc(-c2nc(C(N)=O)c3[nH]c(=O)n(-c4ccccc4OC)c3n2)cc1	81.5
Cc1ccc(Nc2cc(-n3cccn3)ncn2)c(C)c1	-170.1*
CCOC(=O)c1cn(-c2ccc([N+](=O)[O-])cc2)c2cc(Cl)c([N+](=O)[O-])cc2c1=O	-110.0*
Cc1ccccc1C(=O)O/N=C(\N)c1ccc([N+](=O)[O-])cc1	-126.6*
O=C(N/N=C/c1ccccn1)c1ccccc1	-89.8*
